This note sets out measurements from PubChem BioAssay (NCI).

The nature of experiment [1]: NCI Yeast Anticancer Drug Screen. Data for the rad50 strain (AID 155).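 Note: 0% = growth of vehicle-only cultures of the same strain.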 To be noted: S. cerevisiae rad50 strain growth inhibition, active compounds read high. The method in brief: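 Cells are treated with compound, grown, and their growth is then scored against vehicle-only cultures of the same repair-deficient yeast strain.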
Experiment [2] can be described thus: NCI Yeast Anticancer Drug Screen. Data for the mec2-1 strain (AID 157). To be noted: S. cerevisiae mec2-1 strain, active compounds read high. The essentials:
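Test agents were screened against the mec2-1 yeast strain, with defined DNA repair or cell cycle alteration. Growth was scored as inhibition against vehicle-only controls.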

The nature of experiment [3]: NCI Yeast Anticancer Drug Screen. Data for the sgs1 mgt1 strain (AID 161).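 Note: 0% = growth of cultures given vehicle only.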 The settings on record: S. cerevisiae sgs1 mgt1 strain, active compounds read high. The method in brief: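 Test agents were incubated with a DNA-repair-mutant yeast strain. Growth was then read and compared against vehicle-treated controls.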
A short description of experiment [4]: NCI Yeast Anticancer Drug Screen. Data for the cln2 rad14 strain (AID 165).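 Note: 0% = growth equal to vehicle treated cultures.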 To be noted: S. cerevisiae cln2 rad14 strain, active compounds read high. The essentials: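 Growth of compound-exposed yeast (cln2 rad14 genotype) measured and expressed as inhibition relative to vehicle.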
The nature of experiment [5]: NCI Yeast Anticancer Drug Screen. Data for the bub3 strain (AID 167). The settings on record: S. cerevisiae bub3 mutant strain, active compounds read high. The essentials: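 Part of a panel of yeast mutants defective in DNA damage repair or cell cycle regulation. Each strain is grown with compound, and inhibition is calculated relative to solvent-treated cultures.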
The nature of experiment [6]: NCI Yeast Anticancer Drug Screen. Data for the mlh1 rad18 strain (AID 175). The settings on record: S. cerevisiae mlh1 rad18 strain growth inhibition, active compounds read high. The essentials: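 In this whole-cell yeast screen, a strain with altered DNA damage repair is challenged with compound, and its growth is measured against matched vehicle-treated controls.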
Where [7] appears, read: at 5.0 µM (retest, dose inferred, filed as 0.5).
Setting [8] is: at 50.0 µM (retest, dose inferred, filed as 5.0).

The structures appear in SMILES notation. Compounds without any hit were thinned out: in the full panel of roughly 79,000, 15% have a hit. Unmarked numbers belong to inactive results. The source made the active and inactive calls. Cut-off read from the data, not from the text of the source: active = growth inhibition above about 70%; inactive = the rest.

On to `N=C(N)c1ccc(OCCCCOc2ccc(N)cc2Cl)cc1`, for which the growth inhibition in experiment [1] (setting [7]) was -36%; in experiment [1] (setting [8]), 89% (active); in experiment [1] (at 50.0 µM), 54.5%; in experiment [2] (setting [7]), -2%; in experiment [2] (setting [8]), 79% (active); in experiment [2] (at 50.0 µM), 7.85%. In addition, the growth inhibition was 3% in experiment [3] (setting [7]); 98% (active) in experiment [3] (setting [8]); 44.4% in experiment [3] (at 50.0 µM); -2% in experiment [4] (setting [7]); 38% in experiment [4] (setting [8]); -16.9% in experiment [4] (at 50.0 µM). In addition, the growth inhibition in experiment [5] (setting [7]) is 0%; in experiment [5] (setting [8]), 97% (active); in experiment [5] (at 50.0 µM), 0.65%; in experiment [6] (setting [7]), 17%; in experiment [6] (setting [8]), 98% (active); in experiment [6] (at 50.0 µM), 58.6%.

Turning to `O=C(OC12CCCCC1CCCC2)c1ccc([N+](=O)[O-])cc1` (stereo not given), the growth inhibition in experiment [1] (setting [7]) is 28%; in experiment [1] (setting [8]), 98% (active); in experiment [1] (at 50.0 µM), 98% (active); in experiment [2] (setting [7]), 29%; in experiment [2] (setting [8]), 99% (active); in experiment [2] (at 50.0 µM), 99.5% (active). For the same compound, the growth inhibition was 32% in experiment [3] (setting [7]); 99% (active) in experiment [3] (setting [8]); 99.1% (active) in experiment [3] (at 50.0 µM); 11% in experiment [4] (setting [7]); 99% (active) in experiment [4] (setting [8]); 99.5% (active) in experiment [4] (at 50.0 µM). Also, the growth inhibition is 33% in experiment [5] (setting [7]); 99% (active) in experiment [5] (setting [8]); 99.4% (active) in experiment [5] (at 50.0 µM); 44% in experiment [6] (setting [7]); 98% (active) in experiment [6] (setting [8]); 99.2% (active) in experiment [6] (at 50.0 µM).

In the case of `O=C(O)C1(Cc2ccc3c(c2)CCC3)Cc2ccccc2C1=O` (stereo not given), the growth inhibition in experiment [1] (setting [7]) was 9%; in experiment [1] (setting [8]), 9%; in experiment [1] (at 50.0 µM), 89.9% (active); in experiment [2] (setting [7]), -6%; in experiment [2] (setting [8]), -6%; in experiment [2] (at 50.0 µM), 92.4% (active). The growth inhibition is 3% in experiment [3] (setting [7]); 3% in experiment [3] (setting [8]); 87.5% (active) in experiment [3] (at 50.0 µM); 3% in experiment [4] (setting [7]); 3% in experiment [4] (setting [8]); 88.2% (active) in experiment [4] (at 50.0 µM). In addition, the growth inhibition in experiment [5] (setting [7]) is -7%; in experiment [5] (setting [8]) it was -7%; in experiment [5] (at 50.0 µM), 90.2% (active); in experiment [6] (setting [7]), 1%; in experiment [6] (setting [8]), 1%; in experiment [6] (at 50.0 µM), 87% (active).

`C=C(Cl)C(=NC(C)(C)C)Nc1ccccc1Cl`: the growth inhibition is 21% in experiment [1] (setting [7]); 42% in experiment [1] (setting [8]); 66.4% in experiment [1] (at 50.0 µM); 14% in experiment [2] (setting [7]); 35% in experiment [2] (setting [8]); 59.5% in experiment [2] (at 50.0 µM). The growth inhibition in experiment [3] (setting [7]) is 16%; in experiment [3] (setting [8]) it was 40%; in experiment [3] (at 50.0 µM) it was 63.1%; in experiment [4] (setting [7]), 31%; in experiment [4] (setting [8]) it was 33%; in experiment [4] (at 50.0 µM), 50.8%. Besides, the growth inhibition is 14% in experiment [5] (setting [7]); 32% in experiment [5] (setting [8]); 53.2% in experiment [5] (at 50.0 µM); 27% in experiment [6] (setting [7]); 53% in experiment [6] (setting [8]); 85.8% (active) in experiment [6] (at 50.0 µM).

Consider `C=CC(=O)Oc1ccccc1/C=C/C(=O)CCCCCC`, for which the growth inhibition is 37% in experiment [1] (setting [7]); 95% (active) in experiment [1] (setting [8]); 96.5% (active) in experiment [1] (at 50.0 µM); 4% in experiment [2] (setting [7]); 98% (active) in experiment [2] (setting [8]); 97.5% (active) in experiment [2] (at 50.0 µM). Also, the growth inhibition in experiment [3] (setting [7]) was 14%; in experiment [3] (setting [8]), 88% (active); in experiment [3] (at 50.0 µM) it was 97.5% (active); in experiment [4] (setting [7]), -2%; in experiment [4] (setting [8]) it was 72% (active); in experiment [4] (at 50.0 µM) it was 62.8%. Moreover, the growth inhibition is 0% in experiment [5] (setting [7]); 95% (active) in experiment [5] (setting [8]); 83.1% (active) in experiment [5] (at 50.0 µM); 4% in experiment [6] (setting [7]); 95% (active) in experiment [6] (setting [8]); 96% (active) in experiment [6] (at 50.0 µM).

Consider `Cc1cccc(N2CCN(CC(O)COc3ccc4ccccc4c3)CC2)c1` (stereo not given), for which the growth inhibition in experiment [1] (setting [7]) is -6%; in experiment [1] (setting [8]), -7%; in experiment [1] (at 50.0 µM), 80.7% (active); in experiment [2] (setting [7]), 13%; in experiment [2] (setting [8]) it was 18%; in experiment [2] (at 50.0 µM) it was 72.1% (active). In addition, the growth inhibition in experiment [3] (setting [7]) was -3%; in experiment [3] (setting [8]), 12%; in experiment [3] (at 50.0 µM), 97.7% (active); in experiment [4] (setting [7]) it was -4%; in experiment [4] (setting [8]), -6%; in experiment [4] (at 50.0 µM) it was 60.1%. In addition, the growth inhibition in experiment [5] (setting [7]) was -5%; in experiment [5] (setting [8]), 4%; in experiment [5] (at 50.0 µM), 41.1%; in experiment [6] (setting [7]), 26%; in experiment [6] (setting [8]), 28%; in experiment [6] (at 50.0 µM) it was 90% (active).

Turning to `CCCCCCCCCCCCCCCC(=O)N1CC[N+](C)(CC2=CC3(Cl)C(Cl)=C(Cl)C2(Cl)C3(Cl)Cl)CC1` (stereo not given), the growth inhibition in experiment [1] (setting [7]) is 99% (active); in experiment [1] (setting [8]), 99% (active); in experiment [1] (at 50.0 µM), 98.8% (active); in experiment [2] (setting [7]) it was 99% (active); in experiment [2] (setting [8]) it was 99% (active); in experiment [2] (at 50.0 µM), 99.2% (active). Moreover, the growth inhibition in experiment [3] (setting [7]) is 98% (active); in experiment [3] (setting [8]) it was 99% (active); in experiment [3] (at 50.0 µM) it was 99.2% (active); in experiment [4] (setting [7]), 96% (active); in experiment [4] (setting [8]) it was 98% (active); in experiment [4] (at 50.0 µM), 98.5% (active). Further, the growth inhibition in experiment [5] (setting [7]) was 99% (active); in experiment [5] (setting [8]), 99% (active); in experiment [5] (at 50.0 µM), 98.8% (active); in experiment [6] (setting [7]) it was 99% (active); in experiment [6] (setting [8]) it was 99% (active); in experiment [6] (at 50.0 µM) it was 98.7% (active).

`CCN1/C(=C/C(C)=C/c2sc3ccccc3[n+]2CC)Sc2ccccc21`: the growth inhibition was 98% (active) in experiment [1] (setting [7]); 97% (active) in experiment [1] (setting [8]); 92% (active) in experiment [1] (at 50.0 µM); 97% (active) in experiment [2] (setting [7]); 100% (active) in experiment [2] (setting [8]); 94% (active) in experiment [2] (at 50.0 µM). In addition, the growth inhibition is 98% (active) in experiment [3] (setting [7]); 100% (active) in experiment [3] (setting [8]); 94% (active) in experiment [3] (at 50.0 µM); 97% (active) in experiment [4] (setting [7]); 99% (active) in experiment [4] (setting [8]); 93.7% (active) in experiment [4] (at 50.0 µM). Also, the growth inhibition in experiment [5] (setting [7]) is 98% (active); in experiment [5] (setting [8]) it was 99% (active); in experiment [5] (at 50.0 µM) it was 92.8% (active); in experiment [6] (setting [7]) it was 98% (active); in experiment [6] (setting [8]), 99% (active); in experiment [6] (at 50.0 µM) it was 92% (active).

Consider `COc1cc(CNC(=O)CCCCCCCC/C=C/Br)ccc1O`, for which the growth inhibition in experiment [1] (setting [7]) is -32%; in experiment [1] (setting [8]), 93% (active); in experiment [1] (at 50.0 µM) it was 84.7% (active); in experiment [2] (setting [7]), -7%; in experiment [2] (setting [8]), 96% (active); in experiment [2] (at 50.0 µM), 85.8% (active). Also, the growth inhibition in experiment [3] (setting [7]) is -2%; in experiment [3] (setting [8]) it was 92% (active); in experiment [3] (at 50.0 µM), 90.5% (active); in experiment [4] (setting [7]), -4%; in experiment [4] (setting [8]), 94% (active); in experiment [4] (at 50.0 µM), 85% (active). The growth inhibition in experiment [5] (setting [7]) was -4%; in experiment [5] (setting [8]), 95% (active); in experiment [5] (at 50.0 µM) it was 87.6% (active); in experiment [6] (setting [7]), -16%; in experiment [6] (setting [8]) it was 92% (active); in experiment [6] (at 50.0 µM), 87.5% (active).

Turning to `O=C1OCCN1/N=C/c1ccc([N+](=O)[O-])o1`, the growth inhibition was 14% in experiment [1] (setting [7]); 54% in experiment [1] (setting [8]); 81.2% (active) in experiment [1] (at 50.0 µM); 7% in experiment [2] (setting [7]); 30% in experiment [2] (setting [8]); 54.1% in experiment [2] (at 50.0 µM). Also, the growth inhibition in experiment [3] (setting [7]) was 9%; in experiment [3] (setting [8]) it was 62%; in experiment [3] (at 50.0 µM) it was 87.7% (active); in experiment [4] (setting [7]), -2%; in experiment [4] (setting [8]) it was 27%; in experiment [4] (at 50.0 µM) it was 50.1%. For the same compound, the growth inhibition in experiment [5] (setting [7]) is 7%; in experiment [5] (setting [8]) it was 39%; in experiment [5] (at 50.0 µM), 40.8%; in experiment [6] (setting [7]), 30%; in experiment [6] (setting [8]), 72% (active); in experiment [6] (at 50.0 µM), 88.5% (active).
